# Source: ChEMBL document CHEMBL1201862, “PubChem BioAssay data set” (2004)
# About 2,100 (0.53%) of roughly 400,000 compounds were called active. About 14% were inconclusive and are not listed. How the calls were made is not given here. For the sample, actives were picked, then their nearest neighbours and some compounds at random.
# Target: Ataxin-2 (Homo sapiens) (UniProt Q99700)
# Test: qHTS for Inhibitors of ATXN expression.
# Assay type: functional
# Chain of Ataxin-2 (Homo sapiens) (Q99700 whole entry): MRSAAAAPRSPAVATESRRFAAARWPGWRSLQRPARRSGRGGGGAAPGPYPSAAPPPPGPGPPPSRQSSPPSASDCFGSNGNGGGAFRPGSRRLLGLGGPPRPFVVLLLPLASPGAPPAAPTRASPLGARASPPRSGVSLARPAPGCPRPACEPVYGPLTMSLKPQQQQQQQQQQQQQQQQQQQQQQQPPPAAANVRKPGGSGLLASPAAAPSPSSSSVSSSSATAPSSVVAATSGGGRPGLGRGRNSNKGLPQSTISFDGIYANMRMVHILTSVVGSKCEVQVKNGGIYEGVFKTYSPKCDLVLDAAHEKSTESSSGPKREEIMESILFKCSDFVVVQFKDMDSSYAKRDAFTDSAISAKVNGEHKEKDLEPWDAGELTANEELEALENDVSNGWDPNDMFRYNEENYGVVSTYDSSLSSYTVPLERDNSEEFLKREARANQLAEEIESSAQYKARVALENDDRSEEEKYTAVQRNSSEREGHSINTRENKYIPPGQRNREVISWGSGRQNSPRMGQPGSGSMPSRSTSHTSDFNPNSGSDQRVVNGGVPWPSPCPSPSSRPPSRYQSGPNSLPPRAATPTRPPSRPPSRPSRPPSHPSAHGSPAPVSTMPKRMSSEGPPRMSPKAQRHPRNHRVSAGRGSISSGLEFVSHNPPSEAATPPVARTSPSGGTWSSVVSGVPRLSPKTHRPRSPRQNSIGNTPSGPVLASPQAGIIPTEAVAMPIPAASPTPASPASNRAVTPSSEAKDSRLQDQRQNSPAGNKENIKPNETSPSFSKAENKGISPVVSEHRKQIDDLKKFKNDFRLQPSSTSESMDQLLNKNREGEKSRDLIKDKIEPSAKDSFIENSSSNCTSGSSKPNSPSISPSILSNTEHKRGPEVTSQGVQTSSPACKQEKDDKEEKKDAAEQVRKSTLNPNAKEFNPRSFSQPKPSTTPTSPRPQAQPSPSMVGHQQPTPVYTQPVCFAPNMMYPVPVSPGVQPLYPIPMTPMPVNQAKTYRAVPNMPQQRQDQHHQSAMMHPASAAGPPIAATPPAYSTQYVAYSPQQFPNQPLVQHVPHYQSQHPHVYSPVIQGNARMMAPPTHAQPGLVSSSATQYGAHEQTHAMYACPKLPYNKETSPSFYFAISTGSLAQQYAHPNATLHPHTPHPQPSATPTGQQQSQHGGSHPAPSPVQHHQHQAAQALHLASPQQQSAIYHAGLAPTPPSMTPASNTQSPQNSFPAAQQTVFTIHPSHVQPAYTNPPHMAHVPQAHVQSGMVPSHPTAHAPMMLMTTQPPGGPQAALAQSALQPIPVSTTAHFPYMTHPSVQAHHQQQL
row,SMILES,Potency
1,CC1CC1C(=O)OCC(=O)c1c(N)n(C)c(=O)n(C)c1=O (stereo unspecified),inactive
2,CN(C)S(=O)(=O)c1ccc(SCC(=O)Nc2cccc(S(=O)(=O)N3CCCC3)c2)nc1,inactive
3,COCC(=O)Nc1nc2n(n1)C(c1ccccc1)CC(c1ccc(OC)cc1)N2 (stereo unspecified),inactive
4,COc1ccc(C(=O)N2CCOC2CNC(=O)C(=O)NCc2ccc3c(c2)OCO3)cc1 (stereo unspecified),inactive
5,CCOC(=O)/C=C/C(=O)Nc1ccc(S(=O)(=O)Nc2nccs2)cc1,inactive
6,N=C(NOC(=O)c1ccc2ccccc2c1)c1ccccc1Cl,39.8 µM (active)
7,CCC(NC(=O)Nc1nnc(C(F)(F)F)s1)(C(F)(F)F)C(F)(F)F,31.6 µM (active)
8,CCOC(=O)/C(=C\c1ccccc1)C(=O)CCN1CCOCC1,42.3 µM (active)
9,FC(F)(F)c1ccccc1C1=CC(c2ccccc2)n2ncnc2N1 (stereo unspecified),inactive
10,Cc1ccc(S(=O)(=O)N[C@H](C(=O)Oc2ccc3c(C(F)(F)F)cc(=O)oc3c2)c2ccccc2)cc1,inactive
11,CC[C@H](C)/C=C(C)/C=C/C1=CC2=CC(=O)[C@]3(C)OC(=O)[C@@H](C(C)=O)[C@@H]3C2=CO1,inactive
12,Cc1ccc(O)c(C(=O)c2cc(C#N)c(=O)n(-c3nccs3)c2)c1,inactive
13,COc1ccccc1/C=C/CN1CCC(CO)(Cc2ccccc2)CC1,inactive
14,CCN1/C(=C/c2ccc3cc(C)ccc3[n+]2CC)Sc2ccccc21,14.1 µM (active)
15,Oc1nc2ccccc2nc1-c1nnnn1Cc1ccccc1,inactive
16,COCC(=O)N(CCN(C)C)Cc1cc2cc3c(cc2nc1Cl)OCO3,inactive
17,CC(=O)N1CCc2ccc(S(=O)(=O)N3CCc4ccccc43)cc21,inactive
18,CN1CCN(C(=O)c2ccc(C(F)(F)F)cc2)CC1,inactive
19,O=C(c1ccccc1)C1Oc2ccccc2C2CC(c3cccs3)=NN12 (stereo unspecified),inactive
20,O=C(CN(C(=O)c1ccccc1Cl)C1CCCCC1)Nc1ccc(Cl)c([N+](=O)[O-])c1,35.5 µM (active)
21,COc1cccc(CN2C(=O)c3cccc(N)c3C2=O)c1,inactive
22,Cc1cc(Nc2cccc(Cl)c2)nc2ccc(NC(=O)COc3ccc(Cl)cc3)cc12,inactive
23,O=Cc1ccc(N2N=C(c3ccccc3)CC2c2ccccc2)cc1 (stereo unspecified),inactive
24,Cn1cc(/C=C2\SC(=S)N(NC(=O)c3ccccc3)C2=O)c2ccccc21,inactive
25,CC1(C)C([N+](=O)[O-])C(c2ccc(F)cc2)NC(c2ccc(F)cc2)C1[N+](=O)[O-] (stereo unspecified),inactive
26,CCOc1ccccc1NC(=O)c1sc2nc(-c3ccc(OC)cc3)ccc2c1N,inactive

row,SMILES,Potency
1,O=C(C[C@H]1C[C@H](C(=O)N2CCOCC2)[C@@]2(CCC3CCCC3)c3[nH]c4cc(-c5ccco5)ccc4c3CCN2C1=O)NCCc1ccccn1,35.5 µM (active)
2,Cn1cnc([N+](=O)[O-])c1S(=O)(=O)c1cccc(Cl)c1,8.91 µM (active)
3,COCCCC1CCN(C(=O)C2CCC(=O)N(CCCc3ccccc3)C2)CC1 (stereo unspecified),inactive
4,COc1ccc(N2C(=O)c3cccc4c(N(C)CCO)ccc(c34)C2=O)cc1,inactive
5,CCOC(=O)c1cc2c(=Cc3ccc(N(C)C)cc3)c3ccccc3n2[n+]1C,13.4 µM (active)
6,CC(C)C[C@@H](COCc1cccc(Cl)c1)N1CCN(C(=O)c2ccc(C(F)(F)F)cc2)CCC1=O,22.4 µM (active)
7,O=C(NCc1csc(-c2cccs2)n1)c1cccc(Cl)c1,inactive
8,C=CCC[C@@H](Cc1ccc(F)cc1)C(=O)OC[C@@H]1CCCN1C(=O)[C@H](CC=C)CC(=O)N[C@H](CO)Cc1ccccc1,35.5 µM (active)
9,O=C(c1ccccc1)c1ccc2nc(-c3ccco3)c(-c3ccco3)nc2c1,inactive
10,COc1ccc(C(=O)NCCOc2ccccc2Cl)c(OC)c1OC,inactive
11,CN1C(=O)c2cccc(NCCCN3C(=O)c4ccccc4C3=O)c2C1=O,inactive
12,Cc1ccc(C2(c3ccc(C)cc3)CC2C(=O)Nc2ccc([N+](=O)[O-])cc2O)cc1 (stereo unspecified),20 µM (active)
13,CCC(C)N(CC(=O)Nc1cccc(C)c1C)C(=O)CCl (stereo unspecified),7.52 µM (active)
14,CCCCN(C)S(=O)(=O)c1ccc(C(=O)Nc2sc3c(c2C(N)=O)CC(C)(C)NC3(C)C)cc1,inactive
15,N=c1n(Cc2ccc(Cl)cc2)c2ccccc2n1CC(O)COc1ccccc1 (stereo unspecified),35.5 µM (active)
16,Cc1ccc(S(=O)(=O)N2CCN(C(=O)c3cc(S(=O)(=O)N4CCOCC4)c(Cl)cc3Cl)CC2)cc1,inactive
17,CN1C(=O)c2cccc3c(Br)ccc(c23)C1=O,inactive
18,CCc1cc2c(-c3ccccc3)cc(=O)oc2c2c1OCN(Cc1ccc(F)cc1)C2,inactive
19,Clc1ccccc1C1=CC(c2ccco2)n2ncnc2N1 (stereo unspecified),inactive
20,CCC(C)NC(=O)CN1C(=O)c2cccc3cccc1c23 (stereo unspecified),inactive
21,CC(C)C(C)(C#N)NC(=O)CSc1nnc(C(F)(F)F)n1C (stereo unspecified),inactive
22,COc1cc(/C=C(\C#N)c2nc3ccccc3s2)ccc1OCC(=O)Nc1ccccc1,inactive
23,O=[N+]([O-])c1ccc(Nc2nc(N3CCOCC3)nc(N3CCOCC3)n2)cc1,inactive
24,OCCn1ccc(-c2ccccc2OCc2ccc(F)cc2)n1,inactive
25,COCc1nnc(NS(=O)(=O)c2ccc(OC)cc2)s1,inactive
